Consider 89 compounds from paper PMC4336329 (PLoS ONE, 2015).

Hit rate of the full screen: of about 310,000 compounds, about 14,000 (4.5%) showed an effect of 50% or more. The effect is printed as a negative number. Many of the other results were omitted from the sample, so strong results are more common in it than they were.
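Also: peak tail current of the secondary pulse compared with the same well before compound.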

Chain of human ether-à-go-go-related gene (hERG) potassium channel (Q12809 whole entry, looked up): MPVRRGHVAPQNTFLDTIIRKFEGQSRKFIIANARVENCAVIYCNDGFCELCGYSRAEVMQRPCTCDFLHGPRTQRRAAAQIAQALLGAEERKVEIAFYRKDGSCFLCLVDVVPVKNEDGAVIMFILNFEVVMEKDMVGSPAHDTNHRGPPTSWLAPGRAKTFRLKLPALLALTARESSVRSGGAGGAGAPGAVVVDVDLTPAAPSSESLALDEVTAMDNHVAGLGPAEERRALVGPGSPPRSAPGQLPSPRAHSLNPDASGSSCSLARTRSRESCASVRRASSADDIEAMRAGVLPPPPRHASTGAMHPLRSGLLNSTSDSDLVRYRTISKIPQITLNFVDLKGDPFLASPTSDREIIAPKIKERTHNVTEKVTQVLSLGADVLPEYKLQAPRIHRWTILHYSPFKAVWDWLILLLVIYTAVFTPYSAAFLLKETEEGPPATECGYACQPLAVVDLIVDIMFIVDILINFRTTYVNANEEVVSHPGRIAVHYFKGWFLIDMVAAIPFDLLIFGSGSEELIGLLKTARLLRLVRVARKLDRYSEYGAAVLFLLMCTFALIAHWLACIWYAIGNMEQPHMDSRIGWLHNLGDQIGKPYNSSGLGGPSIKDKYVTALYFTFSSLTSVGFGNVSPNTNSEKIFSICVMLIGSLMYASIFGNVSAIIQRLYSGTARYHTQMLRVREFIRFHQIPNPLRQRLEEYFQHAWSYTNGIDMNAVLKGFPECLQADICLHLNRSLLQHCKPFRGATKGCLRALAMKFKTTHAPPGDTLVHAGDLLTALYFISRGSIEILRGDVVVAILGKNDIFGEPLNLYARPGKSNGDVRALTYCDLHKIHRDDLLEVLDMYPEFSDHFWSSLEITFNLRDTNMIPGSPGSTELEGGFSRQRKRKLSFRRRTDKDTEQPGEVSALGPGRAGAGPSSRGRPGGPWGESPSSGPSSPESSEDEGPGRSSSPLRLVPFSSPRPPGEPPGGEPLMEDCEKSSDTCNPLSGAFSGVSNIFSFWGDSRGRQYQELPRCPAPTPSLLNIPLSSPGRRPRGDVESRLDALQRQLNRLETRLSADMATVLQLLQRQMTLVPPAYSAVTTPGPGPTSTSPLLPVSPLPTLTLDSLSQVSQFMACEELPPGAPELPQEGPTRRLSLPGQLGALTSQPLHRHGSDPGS

The assay addresses human ether-à-go-go-related gene (hERG) potassium channel (human, UniProt Q12809). The experiment in a line: primary screen, population patch clamp on CHO cells stably expressing hERG; higher = less effect of the substance.
`COc1ccc(N2CCN(C(=O)CSc3nnc4c5cc(C)ccc5n(C)c4n3)CC2)cc1`: the “hERG current change (%, negative = inhibition) at 10uM” value is -13.9%. The value for `CCN(CC)S(=O)(=O)c1ccc(N2CCOCC2)c(NC(=S)NC(=O)c2ccco2)c1` was -66.5%; that for `CCOC(=O)Cn1cnc2sc(C(=O)OC)c(C)c2c1=O` was 11.1%.

As for `CC(C)(C)c1ccc(C(=O)NNC(=S)NCC2CCCO2)cc1` (centres unmarked), the “hERG current change (%, negative = inhibition) at 10uM” value is on record as 14.4%. On to `O=C(c1cn(-c2ccccc2)nc1-c1cccnc1)N1CCN(S(=O)(=O)c2cccc(F)c2)CC1`, for which the “hERG current change (%, negative = inhibition) at 10uM” value stood at -13.6%. In the case of `Fc1cnc(Cl)nc1N1CCN(c2ccccc2)CC1` it was -17.4%; in that of `OCCC1CN(Cc2cccc3c2OCO3)CCN1Cc1ccccc1` (centres unmarked), -3.38%; in that of `COCCCNCCC(CCC(C)C)c1ccc2c(c1)OCO2.Cl` (centres unmarked), -80.2%. In the case of `COc1ccc(C(=O)C2CN(C)CC2C(=O)c2ccc(OC)cc2)cc1` (centres unmarked) it was -57.9%; in that of `O=C1NC(=S)NC(=O)C12C(c1ccc(F)cc1)NC(=S)NC2c1ccc(F)cc1` (centres unmarked), -4.14%. Turning to `O=C(NC1CCN(Cc2ccccc2)CC1)c1ccccc1Cl`, the “hERG current change (%, negative = inhibition) at 10uM” value is on record as 1.15%. Consider `NC(=O)c1cccnc1Oc1ccccc1`, for which the “hERG current change (%, negative = inhibition) at 10uM” value is -30.8%.

`CCOC(=O)Cn1c(=N)n(CCOc2ccc(F)cc2)c2ccccc21.Cl`: the “hERG current change (%, negative = inhibition) at 10uM” value is -65.8%. On to `COc1ccc(CNC(=O)c2cccc3c2C(=O)N(Cc2cccnc2)C3)cc1`, for which the “hERG current change (%, negative = inhibition) at 10uM” value is reported as -38.6%. `CCN(Cc1ccncc1)C(=O)c1cc(COc2ccc(C)c(C)c2)on1`: the “hERG current change (%, negative = inhibition) at 10uM” value was -69.5%. In the case of `CCn1cc(C(=O)NCCCN(CC(C)C)CC(C)C)c(=O)c2cc(S(=O)(=O)N(C)C3CCCCC3)ccc21` it was -69.6%; in that of `CSCCC(NC(=O)COc1ccccc1)C(=O)OCC(=O)c1ccccc1` (centres unmarked), 4.14%; in that of `Cc1ccccc1CC(=O)NCc1cccnc1`, 10.8%. In the case of `O=C(CCN1CCN(C(c2ccccc2)c2ccccc2)CC1)N/N=C/c1ccc(O)cc1O` it was -53.1%; in that of `Cc1ccc2nc3c(c(C(=O)OC4CCOC4=O)c2c1)CCCC3` (centres unmarked), -0.191%. Turning to `CC1=Nn2c(nnc2-c2n[nH]c3c2CCC3)SC1`, the “hERG current change (%, negative = inhibition) at 10uM” value is 8.18%. As for `Cc1ccccc1Cn1c(-c2ccc(=O)[nH]c2)nc2ccccc21`, the “hERG current change (%, negative = inhibition) at 10uM” value was found to be -11.4%. The value for `O=C(Nc1ccccc1C(=O)NCCCn1ccnc1)c1ccc(Cl)cc1Cl` was -47.1%; that for `CC(C)c1ccc2oc(=O)cc(CN3CCN(Cc4ccccc4)CC3)c2c1` was 17.5%.

On to `CCc1ccc(Nc2nnc(SCc3cc(=O)n4ccsc4n3)s2)cc1`, for which the “hERG current change (%, negative = inhibition) at 10uM” value is recorded as -11.5%. With `CC(=O)Nc1cccc2c1OCCO2`, the “hERG current change (%, negative = inhibition) at 10uM” value is 6.45%. In the case of `S=C(Nc1ccc(Oc2ccc(NC(=S)NC3CCCCC3)cc2)cc1)NC1CCCCC1` it was 17.6%.

On to `COc1cc(S(=O)(=O)N(Cc2ccccc2)Cc2ccccn2)ccc1-n1cnnn1`, for which the “hERG current change (%, negative = inhibition) at 10uM” value is 2.81%. For `CCc1ccc(OCC(=O)N2CCN=C2c2ccccc2)cc1`, the “hERG current change (%, negative = inhibition) at 10uM” value is -5.36%. For `CC(C)(C)c1ccccc1OCCN1CCCC1`, the “hERG current change (%, negative = inhibition) at 10uM” value is recorded as -24.1%. Regarding `CC(=O)N1CCN(C23CC4CC(CC(C4)C2)C3)CC1`, the “hERG current change (%, negative = inhibition) at 10uM” value is listed as 12.3%. The value for `O=S(=O)(c1ccc2c(c1)OCCO2)N1CCN(Cc2ccc3c(c2)OCO3)CC1` was 3.98%; that for `CCc1ccc(N(C(=O)c2csnn2)C(C(=O)NC(C)(C)C)c2ccccn2)cc1` (centres unmarked) was -42.7%. `CCCc1cc2c(cc1NC(=O)c1ccc(C(C)(C)C)cc1)OCO2`: the “hERG current change (%, negative = inhibition) at 10uM” value is -13.8%. In the case of `COc1ccc(-n2c(-c3ccc(Br)cc3)c[n+]3c2CCCCC3)cc1.[Br-]`, the “hERG current change (%, negative = inhibition) at 10uM” value is listed as -80.3%.

Regarding `CCCC1C(C(=O)OCC)=C(C)NC(C)=C1C(=O)OCC`, the “hERG current change (%, negative = inhibition) at 10uM” value is 10.7%. As for `COc1ccc(NC(=O)CCC(=O)Nc2nnc(CC(C)C)s2)cc1Cl`, the “hERG current change (%, negative = inhibition) at 10uM” value is listed as 20%. The value for `CCOc1ccc(S(=O)(=O)Nc2cccc(C(=O)N3CCN(C(C)=O)CC3)c2)cc1` was -14.9%.

For `COc1ccc(N(CC(O)Cn2nnc3ccccc32)S(=O)(=O)c2ccc(C)cc2)cc1` (centres unmarked), the “hERG current change (%, negative = inhibition) at 10uM” value is reported as -64.6%. The value for `O=[N+]([O-])c1c(Nc2ccc(O)cc2)cc(Cl)c2nonc12` was -26.1%; that for `O=C(CSc1ccccc1)N1CCCC(N2CCN(c3ccccc3)CC2)C1` (centres unmarked) was -33.7%; that for `Cc1cc(C)n2cc(-c3ccc(Cl)cc3)c(C(=O)O)c2n1` was -50.9%.

On to `CC(=O)N1CCN(c2ccc(NC(=O)c3cc4ccccc4o3)cc2)CC1`, for which the “hERG current change (%, negative = inhibition) at 10uM” value was -24.5%. In the case of `CSCCC(NC(=O)COc1ccccc1)C(=O)N1CCOCC1` (centres unmarked) it was -9.88%; in that of `Cc1ccc(OCC(=O)Nc2ccc(CN3CCOCC3)cc2)cc1C`, -39.3%. The value for `COc1ccc(-c2cc(-c3ccc(O)cc3)nc(N)c2C#N)cc1` was 3.91%; that for `Cc1ccc(S(=O)(=O)N2CCN(C(=O)c3ccccn3)CC2)c(C)c1` was 20.1%; that for `O=C(c1cccc(S(=O)(=O)N2CCCCCC2)c1)N1CCN(c2ccccc2)CC1` was -68.8%.

Take `O=C(O)CCC(=O)NCc1ccc(F)cc1`: the “hERG current change (%, negative = inhibition) at 10uM” value is recorded as -7.12%. For the compound `NC(=S)/N=C/c1c(O)[nH]c(=O)[nH]c1=O`, the “hERG current change (%, negative = inhibition) at 10uM” value was 12.5%. With `COc1ccc(C2/C=C\CN(CC(C)C)CC(=O)N2Cc2ccc(F)cc2)cc1` (centres unmarked), the “hERG current change (%, negative = inhibition) at 10uM” value turned out to be -6.03%.

For `CCOC(=O)N1CCN(C(=O)Cn2cc3c(n2)CCCC3)CC1`, the “hERG current change (%, negative = inhibition) at 10uM” value is on record as -72.4%. For the compound `CCOC(=O)c1c(C)[nH]c(C(=O)OC(C)C(=O)NCc2ccccc2)c1C` (centres unmarked), the “hERG current change (%, negative = inhibition) at 10uM” value was found to be 17.4%. Consider `CCCCN(CC)CCNC(=O)c1cn(C)c(=O)c2c1c1ccccc1n2C`, for which the “hERG current change (%, negative = inhibition) at 10uM” value is given as -24.6%. For the compound `O=C(c1ccc2ccccc2n1)N1CCN(c2ccccc2)CC1`, the “hERG current change (%, negative = inhibition) at 10uM” value was -3.81%. The value for `CC(C)(C)c1ccc(C(=O)Cn2cnnc2C#N)cc1` was 3.7%; that for `Cc1c(NC(=O)C(C)OC(=O)c2cccs2)c(=O)n(-c2ccccc2)n1C` (centres unmarked) was 3.46%. In the case of `CC1(C)Oc2ccc(C(=O)N3CCOCC3)cc2N(CC(=O)N2CCOCC2)C1=O` it was 18.7%.

Regarding `Cc1nn(C)c(C)c1S(=O)(=O)N(CC(=O)NC1CCCCCC1)c1ccc(C(C)C)cc1`, the “hERG current change (%, negative = inhibition) at 10uM” value is reported as -10.4%. The value for `O=C(COC(=O)C1C2CC3OC(=O)C1C3C2)Nc1ccc(F)cc1` (centres unmarked) was 13.2%; that for `COc1ccccc1NC(=O)CC(c1ccc(OC(C)C)cc1)c1ccccc1OC` (centres unmarked) was -1.62%.

Regarding `O=C(O)CCCC(=O)Nc1ccc(Oc2cccc(C(F)(F)F)c2)nc1`, the “hERG current change (%, negative = inhibition) at 10uM” value stood at 19.4%.

For the compound `CCCOc1cccc(C(=O)NC(=S)Nc2ccc(N3CCN(C)CC3)cc2)c1`, the “hERG current change (%, negative = inhibition) at 10uM” value is reported as 1.67%. In the case of `O=S(=O)(Nc1ccccn1)c1ccc(Br)cc1` it was -2.97%. On to `CCN1CCN(S(=O)(=O)c2ccc(Cl)c(C(=O)N(C)Cc3ccccc3)c2)CC1`, for which the “hERG current change (%, negative = inhibition) at 10uM” value is listed as -28.8%. The value for `Cc1ccc(-n2cnc3ncnc(-c4ccccc4)c32)cc1` was -6.83%; that for `C[N+]1(CC(=O)Nc2ccc(F)cc2)CCN(C(=O)c2ccco2)CC1.[Cl-]` was 13.2%.

On to `N#C/C(=N\[O-])c1nc(-c2ccccc2)cs1.[K+]`, for which the “hERG current change (%, negative = inhibition) at 10uM” value is -8.69%. For the compound `O=C(CCCn1c(SCc2ccccc2F)nc2ccccc2c1=O)NCC1CCCO1` (centres unmarked), the “hERG current change (%, negative = inhibition) at 10uM” value turned out to be -14%. `C/C=C/C=C/C(=O)N1CC2(CC(c3cccc(NC(=O)/C=C/C)c3)=NO2)C[C@@H]1C(N)=O` (some centres unmarked): the “hERG current change (%, negative = inhibition) at 10uM” value was 2.75%. For the compound `Cn1c(SCc2cccc([N+](=O)[O-])c2)nc2c(c1=O)SCC2`, the “hERG current change (%, negative = inhibition) at 10uM” value came out at -36.6%.

As for `CCOC(=O)c1ccc(NC(=O)N2CCN(c3ccccc3OC)CC2)cc1`, the “hERG current change (%, negative = inhibition) at 10uM” value is reported as 11.4%. The value for `CCOCCCNC(=O)c1cc(Sc2ccc(F)cc2)nc2ccccc12` was -12.4%; that for `COc1cc(C)c(CN2CCC(n3nccc3NC(=O)C3CC3)CC2)cc1C` was -52.7%.

Take `COc1ccc(O)c(CN2CCC(n3nccc3NC(=O)C3CCCC3)CC2)c1`: the “hERG current change (%, negative = inhibition) at 10uM” value was -50.8%.

With `O=[N+]([O-])c1ccc(CN2CCN(c3ccc(Cl)cc3)CC2)o1`, the “hERG current change (%, negative = inhibition) at 10uM” value is -2.29%. In the case of `CC(C)[C@@H](C(=O)NCC1CCC(C(=O)O)CC1)n1nnc2ccccc2c1=O` (some centres unmarked) it was 19.1%. As to `CCCCN1C(N)=NC[C@@H]1c1ccccc1`, the “hERG current change (%, negative = inhibition) at 10uM” value is -2.61%. In the case of `CCCc1ccc(OCC(=O)Nc2cc(S(=O)(=O)CC)ccc2O)cc1` it was -58.1%; in that of `O=C(COC(=O)c1c2c(nc3ccccc13)CCCC2)Nc1ccc2c(c1)OCO2`, 3.1%; in that of `Cc1cc(C)cc(NC(=O)CSc2nnc(-c3ccccc3C)o2)c1`, 3.37%. As for `Br.Cc1ccc(Cn2c(=N)n(CC(=O)c3ccccc3)c3ccccc32)cc1`, the “hERG current change (%, negative = inhibition) at 10uM” value was -72.2%. In the case of `CCn1c(CNC(=O)COc2c(C)cccc2C)nnc1SCC(=O)Nc1nccs1` it was -51.8%; in that of `O=C(NC1CCCCC1)c1n[nH]c2c1CCCCC2`, 2.43%; in that of `COc1ccc(OCc2nc(C#N)c(NCCCn3ccnc3)o2)cc1`, -43.4%. In the case of `O=C(CSc1nnc2c(Cl)cc(Cl)cn12)N1CCN(c2ccc(F)cc2)CC1` it was -51.5%; in that of `O=C(NCCC1=CCCCC1)c1cc(-c2ccccn2)nc2ccccc12`, 8.77%; in that of `O=C(NCCN1CCOCC1)c1cccc(Cl)c1`, -1.9%.

Consider `O=C1c2ccccc2COc2ccc(O)cc21`, for which the “hERG current change (%, negative = inhibition) at 10uM” value is on record as 10.9%.
